The results in this text go back to PubChem BioAssay (Tox21).

Results filed as inconclusive are left out. Where a call stands in place of a potency, no number is given. Unmarked numbers belong to inactive results. Calls of active or inactive are those of the source. Unless noted, calls follow the shape of the dose curve; as a rule, active = well fitted cell-killing curve with a large enough effect in the repeat runs; inconclusive = weak or mixed curves, or effect the other way; inactive = no such curve, though single readings can be large or run the other way.
Potency is read from the fitted curve at half-maximal effect.

The first experiment is described as follows: qHTS assay to identify small molecule agonists of the vitamin D receptor (VDR) signaling pathway - cell viability counter screen (AID 743224). Also: nearly all actives have a fitted effect of over 50% in size. To be noted: VDR-bla HEK293T viability, CellTiter-Glo luminescence, 16 h; series mostly up to 62.6 µM. The essentials:
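VDR-bla cell line, quantitative HTS format; 16 h compound incubation (37C, 5% CO2); ATP-based CellTiter-Glo luminescence measured in the reporter assay wells.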
With `CN(Cc1cc(Br)cc(Br)c1N)C1CCCCC1`, the Potency is 26.6 µM (active).

As for `CCN1CCN(c2cc(-c3ccc(F)cc3)c3c(n2)CCCCCC3)CC1`, the Potency entry was “inactive”.

Turning to `CCCN(CCc1cccs1)[C@H]1CCc2c(O)cccc2C1`, the Potency entry was “inactive”.

For the compound `CC(=O)Oc1ccc(C2(c3ccc(OC(C)=O)cc3)C(=O)Nc3ccccc32)cc1`, the Potency result is “inactive”.

For `CC(C)(C)C1=CC(=O)C=C(C(C)(C)C)C1=O`, the Potency result is “inactive”.

Regarding `CCCCCCCC/C=C\CCCCCCCC(=O)NCc1ccc(O)c(OC)c1`, the Potency is 33.5 µM (active).

As for `CN(C)c1ccc(N=Nc2ccccc2C(=O)O)cc1`, the Potency entry is “inactive”.

Consider `O=C1Nc2ccc(Cl)cc2[C@@](C#CC2CC2)(C(F)(F)F)O1`, for which the Potency result was “inactive”.

As to `O=S(=O)(O)CCCN1CCOCC1`, the Potency result is “inactive”.

For `CCN(CC)CCSC(=O)C(c1ccccc1)c1ccccc1`, the Potency entry is “inactive”.

Take `CC1(C)C(=O)N(Br)C(=O)N1Br`: the Potency result is “inactive”.

With `COc1cccc(CCc2ccccc2OCC(CN(C)C)OC(=O)CCC(=O)O)c1` (stereo unspecified), the Potency entry is “inactive”.

In the case of `CCCCNc1c(C(=O)OCC)c(C)nc2c1cnn2CC`, the Potency result is “inactive”.

With `Cc1cn[nH]c1`, the Potency entry was “inactive”.

For the compound `CC1CCCCN1CCCOC(=O)c1ccc(OC2CCCCC2)cc1` (stereo unspecified), the Potency result was “inactive”.

Regarding `O=C(O)CCCCCCC(=O)O`, the Potency result was “inactive”.

On to `NCCCC(O)(P(=O)(O)O)P(=O)(O)O`, for which the Potency result was “inactive”.

Regarding `O=C(c1ccccc1)c1cc(Cl)ccc1O`, the Potency entry is “inactive”.

`COC(=O)CC(C)CCC=C(C)C` (stereo unspecified): the Potency result was “inactive”.

Regarding `c1cc2c3c(c1)ccc1cccc(c13)C2`, the Potency is 56.1 µM (active).

With `O=C1NCCN1CCN1CCC(c2cn(-c3ccc(F)cc3)c3ccc(Cl)cc23)CC1`, the Potency is 11.9 µM (active).

In the case of `CC(=O)Oc1ccc(C2(c3ccc(OC(C)=O)cc3)Oc3ccccc3NC2=O)cc1`, the Potency result is “inactive”.

For the compound `CCCCCCCCCCCC(=O)N(CC)CC`, the Potency entry was “inactive”.

Turning to `CNC(=S)NN`, the Potency was 5.49 µM (active).

Turning to `Cc1ccc(CCn2c3c(c4cc(Cl)ccc42)CN(C)CC3)cn1`, the Potency entry is “inactive”.

For `ClC/C=C\CCl`, the Potency result was “inactive”.

`C=CC(C)(CCC=C(C)C)OC(=O)/C=C/c1ccccc1` (stereo unspecified): the Potency was 38.9 µM (active).

A further experiment in a line: qHTS assay to identify small molecule antagonists of the vitamin D receptor (VDR) signaling pathway - cell viability counter screen (AID 743225). Also: nearly all actives have a fitted effect of over 50% in size. The conditions noted are these: VDR-bla HEK293T viability, CellTiter-Glo luminescence, 16 h; series mostly up to 61 µM. The essentials:
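In this counter screen, VDR-bla HEK 293T cells receive test compound plus 3 nM final calcitriol for 16 h at 37C. Room-temperature steps of 2 h with the beta-lactamase substrate, then 30 min with CellTiter-Glo, precede the luminescence read.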
As for `CN(Cc1cc(Br)cc(Br)c1N)C1CCCCC1`, the Potency result is “inactive”.

For `CC(=O)Oc1ccc(C2(c3ccc(OC(C)=O)cc3)C(=O)Nc3ccccc32)cc1`, the Potency entry is “inactive”.

`CCCCCCCC/C=C\CCCCCCCC(=O)NCc1ccc(O)c(OC)c1`: the Potency was 21.3 µM (active).

Consider `C/C=C/C=N/NC(=O)c1ccncc1`, for which the Potency result is “inactive”.

With `CN(C)c1ccc(N=Nc2ccccc2C(=O)O)cc1`, the Potency entry was “inactive”.

`CCN(CC)CCSC(=O)C(c1ccccc1)c1ccccc1`: the Potency result was “inactive”.

With `CC1(C)C(=O)N(Br)C(=O)N1Br`, the Potency result is “inactive”.

As for `CCC(C)(C)c1cc(O)c(C(C)(C)CC)cc1O`, the Potency entry was “inactive”.

`c1cc(OCC2CO2)cc(OCC2CO2)c1` (stereo unspecified): the Potency entry was “inactive”.

For `COc1cccc(CCc2ccccc2OCC(CN(C)C)OC(=O)CCC(=O)O)c1` (stereo unspecified), the Potency entry was “inactive”.

For `CCCCNc1c(C(=O)OCC)c(C)nc2c1cnn2CC`, the Potency entry was “inactive”.

Regarding `NC1(c2ccc(-c3nc4ccn5c(=O)[nH]nc5c4cc3-c3ccccc3)cc2)CCC1`, the Potency was 21.3 µM (active).

Take `O=C(O)CCCCCCC(=O)O`: the Potency result is “inactive”.

Regarding `O=C(c1ccccc1)c1cc(Cl)ccc1O`, the Potency entry was “inactive”.

Consider `COC(=O)CC(C)CCC=C(C)C` (stereo unspecified), for which the Potency result was “inactive”.

`CC(=O)Oc1ccc(C2(c3ccc(OC(C)=O)cc3)Oc3ccccc3NC2=O)cc1`: the Potency entry was “inactive”.

For the compound `CCCCCCCCCCCC(=O)N(CC)CC`, the Potency result was “inactive”.

Turning to `Cc1ccc(CCn2c3c(c4cc(Cl)ccc42)CN(C)CC3)cn1`, the Potency entry was “inactive”.

Regarding `N[C@@H](CSSC[C@H](N)C(=O)O)C(=O)O`, the viability change, negative = cytotoxic was 6.19% [at 0.628 µM].

A further experiment can be described thus: qHTS assay to identify small molecule agonists of the endoplasmic reticulum stress response signaling pathway (AID 1159516; active = well fitted activation curve with a large enough effect in the signal ratio in the repeat runs, not every such curve was filed as active; the % refers to the signal ratio). To be noted: ESRE-bla HeLa, ER stress beta-lactamase reporter, 5 h; series mostly up to 61 µM. An outline of the steps: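 ER stress element reporter (bla) in HeLa. 1,500 cells/well, overnight attachment; 5 hr compound; 2 hr RT substrate; dual-emission fluorescence.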
For `CN(Cc1cc(Br)cc(Br)c1N)C1CCCCC1`, the Potency entry was “inactive”.

As to `CCN1CCN(c2cc(-c3ccc(F)cc3)c3c(n2)CCCCCC3)CC1`, the Potency entry is “inactive”.

`CCCN(CCc1cccs1)[C@H]1CCc2c(O)cccc2C1`: the Potency result is “inactive”.

Consider `CC(=O)Oc1ccc(C2(c3ccc(OC(C)=O)cc3)C(=O)Nc3ccccc32)cc1`, for which the Potency entry is “inactive”.

In the case of `CC(C)(C)C1=CC(=O)C=C(C(C)(C)C)C1=O`, the Potency entry is “inactive”.

With `CCCCCCCC/C=C\CCCCCCCC(=O)NCc1ccc(O)c(OC)c1`, the Potency result was “inactive”.

Take `C/C=C/C=N/NC(=O)c1ccncc1`: the Potency result was “inactive”.

Consider `CN(C)c1ccc(N=Nc2ccccc2C(=O)O)cc1`, for which the Potency entry is “inactive”.

With `O=C1Nc2ccc(Cl)cc2[C@@](C#CC2CC2)(C(F)(F)F)O1`, the Potency result is “inactive”.

`CCCCCCCC/C=C/CCCOC(C)=O`: the Potency entry was “inactive”.

With `O=S(=O)(O)CCCN1CCOCC1`, the Potency entry is “inactive”.

For `CCN(CC)CCSC(=O)C(c1ccccc1)c1ccccc1`, the Potency result was “inactive”.

As to `O=C(O)Cc1ccc(OCCNC[C@H](O)c2ccccc2)cc1`, the Potency result is “inactive”.

For the compound `CC1(C)C(=O)N(Br)C(=O)N1Br`, the Potency result is “inactive”.

In the case of `CCC(C)(C)c1cc(O)c(C(C)(C)CC)cc1O`, the Potency was 3.89 µM (active).

In the case of `c1cc(OCC2CO2)cc(OCC2CO2)c1` (stereo unspecified), the Potency result was “inactive”.

Consider `COc1cccc(CCc2ccccc2OCC(CN(C)C)OC(=O)CCC(=O)O)c1` (stereo unspecified), for which the Potency result was “inactive”.

For `CCCCNc1c(C(=O)OCC)c(C)nc2c1cnn2CC`, the Potency result is “inactive”.

For the compound `Cc1cn[nH]c1`, the Potency result was “inactive”.

Consider `CC1CCCCN1CCCOC(=O)c1ccc(OC2CCCCC2)cc1` (stereo unspecified), for which the Potency entry is “inactive”.

For the compound `NC1(c2ccc(-c3nc4ccn5c(=O)[nH]nc5c4cc3-c3ccccc3)cc2)CCC1`, the Potency result was “inactive”.

Take `CCNc1nc(NC(C)CC)nc(OC)n1` (stereo unspecified): the Potency entry was “inactive”.

Consider `O=C(O)CCCCCCC(=O)O`, for which the Potency result is “inactive”.

`NCCCC(O)(P(=O)(O)O)P(=O)(O)O`: the Potency result is “inactive”.

Consider `O=C(c1ccccc1)c1cc(Cl)ccc1O`, for which the Potency result is “inactive”.

On to `COC(=O)CC(C)CCC=C(C)C` (stereo unspecified), for which the Potency entry was “inactive”.

For `c1cc2c3c(c1)ccc1cccc(c13)C2`, the Potency result was “inactive”.

In the case of `O=C1NCCN1CCN1CCC(c2cn(-c3ccc(F)cc3)c3ccc(Cl)cc23)CC1`, the Potency result was “inactive”.

Consider `CC(=O)Oc1ccc(C2(c3ccc(OC(C)=O)cc3)Oc3ccccc3NC2=O)cc1`, for which the Potency result was “inactive”.

For the compound `CCCCCCCCCCCC(=O)N(CC)CC`, the Potency entry is “inactive”.

Turning to `CNC(=S)NN`, the Potency result is “inactive”.

In the case of `Cc1ccc(CCn2c3c(c4cc(Cl)ccc42)CN(C)CC3)cn1`, the Potency entry was “inactive”.

Regarding `N[C@@H](CSSC[C@H](N)C(=O)O)C(=O)O`, the activation was -7.2% [at 0.628 µM].

Regarding `ClC/C=C\CCl`, the Potency result is “inactive”.

`C=CC(C)(CCC=C(C)C)OC(=O)/C=C/c1ccccc1` (stereo unspecified): the Potency result is “inactive”.
